Laboratory results reported in PubChem BioAssay AID1159580 (chemical genetic matrix, 2015).
In all, about 5,500 compounds went through this assay and about 2,000 (36%) were called active. Inconclusive results (about 18%) are left out. Rule as the data show it: active = normalized growth mostly below about 0.91 (no sharp cut-off); inconclusive = no clear call, values can overlap the other calls; inactive = mostly above about 0.92. This is one part of the list.

Assay: chemical genetic growth profiling, strain panel (AID 1159580);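 also: tested at 20 µM; growth read once vehicle control cultures reached saturation at 30 °C; 1 = growth at the plate median or of vehicle wells; lower values mean less growth of the strain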
Conditions: S. cerevisiae deletion strains, growth OD

Measured: normalized growth

O=C(O)COc1ccc(Cl)cc1Cl
inactive: locus YAL013W, strain DEP1, stronger effect = lower value 1.01 | locus YAL021C, strain ccr4, stronger effect = lower value 0.997 | locus YAL026C, strain drs2, stronger effect = lower value 1.01 | locus YAL030W, strain snc1, stronger effect = lower value 0.988 | locus YBL061C, strain skt5, stronger effect = lower value 0.997 | locus YBR009C, strain hhf1, stronger effect = lower value 0.992 | locus YBR021W, strain FUR4, stronger effect = lower value 1 | locus YBR023C, strain chs3, stronger effect = lower value 0.992 | locus YBR171W, strain sec66, stronger effect = lower value 1 | locus YBR229C, strain ROT2, stronger effect = lower value 0.999 | locus YBR231C, strain swc5, stronger effect = lower value 0.989 | locus YBR279W, strain paf1, stronger effect = lower value 0.992 | locus YCL011C, strain gbp2, stronger effect = lower value 1 | locus YCL016C, strain dcc1, stronger effect = lower value 0.994 | locus YCL029C, strain bik1, stronger effect = lower value 1.03 | locus YCL061C, strain MRC1, stronger effect = lower value 0.995 | locus YCL069W, strain vba3, stronger effect = lower value 1 | locus YCR088W, strain abp1, stronger effect = lower value 1 | locus YDL005C, strain med2, stronger effect = lower value 0.992 | locus YDL035C, strain GPR1, stronger effect = lower value 1.03 | locus YDL040C, strain nat1, stronger effect = lower value 0.996 | locus YDL074C, strain BRE1, stronger effect = lower value 1.05 | locus YDL101C, strain DUN1, stronger effect = lower value 0.999 | locus YDL134C, strain PPH21, stronger effect = lower value 1.02 | locus YDL185W, strain tfp1, stronger effect = lower value 1.02 | locus YDL192W, strain arf1, stronger effect = lower value 1.02 | locus YDR001C, strain nth1, stronger effect = lower value 1 | locus YDR069C, strain doa4, stronger effect = lower value 0.986 | locus YDR101C, strain arx1, stronger effect = lower value 1.02 | locus YDR137W, strain rgp1, stronger effect = lower value 1.01 | locus YDR150W, strain NUM1, stronger effect = lower value 1.01 | locus YDR159W, strain sac3, stronger effect = lower value 0.982 | locus YDR162C, strain NBP2, stronger effect = lower value 1.01 | locus YDR195W, strain ref2 0.968 | locus YDR297W, strain sur2, stronger effect = lower value 1.01 | locus YDR318W, strain mcm21, stronger effect = lower value 1.03 | locus YDR334W, strain swr1, stronger effect = lower value 1 | locus YDR335W, strain msn5, stronger effect = lower value 0.998 | locus YDR388W, stronger effect = lower value 1.02 | locus YDR392W, strain spt3, stronger effect = lower value 1 | locus YDR502C, strain sam2, stronger effect = lower value 1.02 | locus YEL003W, strain gim4, stronger effect = lower value 0.995 | locus YEL037C, strain rad23, stronger effect = lower value 1.01 | locus YEL061C, strain CIN8 (second series), stronger effect = lower value 0.989 | locus YEL061C, strain CIN8, stronger effect = lower value 1 | locus YER015W, strain faa2, stronger effect = lower value 0.997 | locus YER016W, strain bim1, stronger effect = lower value 1 | locus YER110C, stronger effect = lower value 1.02 | locus YER111C, strain swi4, stronger effect = lower value 0.977 | locus YER155C, strain BEM2 (second series), stronger effect = lower value 1.01 | locus YER155C, strain BEM2, stronger effect = lower value 1.01 | locus YER167W, strain BCK2, stronger effect = lower value 1.02 | locus YFR010W, strain ubp6, stronger effect = lower value 0.998 | locus YGL078C, strain dbp3, stronger effect = lower value 1.02 | locus YGL086W, strain mad1, stronger effect = lower value 1.01 | locus YGL167C, strain pmr1, stronger effect = lower value 1 | locus YGL173C, strain kem1, stronger effect = lower value 0.984 | locus YGL227W, strain vid30, stronger effect = lower value 0.987 | locus YGL240W, strain doc1, stronger effect = lower value 0.982 | locus YGL248W, strain PDE1, stronger effect = lower value 1.03 | locus YGL253W, strain hxk2, stronger effect = lower value 0.995 | locus YGR078C, strain PAC10, stronger effect = lower value 1.02 | locus YGR135W, strain pre9, stronger effect = lower value 1.02 | locus YGR229C, strain SMI1, stronger effect = lower value 1.04 | locus YGR252W, strain gcn5, stronger effect = lower value 1.03 | locus YHR013C, strain ard1, stronger effect = lower value 0.995 | locus YHR027C, strain rpn1, stronger effect = lower value 0.994 | locus YHR030C, strain SLT2, stronger effect = lower value 0.999 | locus YHR079C, strain IRE1 (second series), stronger effect = lower value 1.03 | locus YHR094C, strain hxt1, stronger effect = lower value 1.01 | locus YHR129C, strain ARP1, stronger effect = lower value 1 | locus YHR142W, strain chs7, stronger effect = lower value 1.01 | locus YHR200W, strain rpn10, stronger effect = lower value 1.01 | locus YIL066C, strain RNR3, stronger effect = lower value 1.02 | locus YIL073C, strain SPO22, stronger effect = lower value 1.1 | locus YIL125W, strain kgd1, stronger effect = lower value 1.03 | locus YIR030C, strain dcg1, stronger effect = lower value 1.02 | locus YJL092W, strain hpr5, stronger effect = lower value 0.987 | locus YJL095W, strain BCK1 (second series), stronger effect = lower value 0.987 | locus YJL095W, strain BCK1, stronger effect = lower value 1.02 | locus YJL115W, strain asf1, stronger effect = lower value 1 | locus YJL129C, strain trk1, stronger effect = lower value 1.02 | locus YJL134W, strain LCB3, stronger effect = lower value 1 | locus YJL154C, strain vps35, stronger effect = lower value 1 | locus YJL164C, strain tpk1, stronger effect = lower value 1 | locus YJL166W, strain qcr8, stronger effect = lower value 0.992 | locus YJL168C, strain set2, stronger effect = lower value 1.02 | locus YJL187C, strain SWE1 (second series), stronger effect = lower value 1.01 | locus YJL187C, strain SWE1, stronger effect = lower value 1
